Results filed as inconclusive are left out. Entries that show only a call come without a potency. The source made the active and inactive calls. Calls come from the whole dose curve; as a rule, active = well fitted curve in the direction sought with a large enough effect; inconclusive = small, poorly fitted or top-dose-only effect, or another doubt; inactive = no such curve, though single readings can be large; an effect the other way counts as inactive or inconclusive.

Assay [1] can be described thus: Cell Viability - LYMP1-003 - Assay at 40 hr (AID 964). Note: potency is the fitted concentration of half-maximal effect; nearly all actives have a fitted effect of over 60% in size. The method in brief: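 Acute toxicity is scored as a concentration-dependent loss of intracellular ATP in LYMP1-003 cells (2500/well, complete medium) after 40 hr at 37 C, measured by CellTiter-Glo luminescence; AC50 values derive from standard Hill modelling.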
A short description of assay [2]: MultiTox-Fluor Cytotoxicity Assay - LYMP1-003 - Dead Cells (AID 961). Note: potency is the fitted concentration of half-maximal effect; nearly all actives have a fitted effect of over 70% in size. The method in brief: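 LYMP1-003 human lymphoblastoid cells (2500/well) exposed to compound 16 h at 37 C in complete medium; dead-cell protease read with bis-AAF-R110 fluorescence (Ex/Em 485/520) after 60 min at room temperature. Normalized to DMSO and 15 uM tetraoctylammonium bromide; AC50 from Hill fit.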

Assay [3] concerns the target Alpha-galactosidase (Coffea arabica) (UniProt Q42656). The experiment in a line: Counterscreen for Glucocerebrosidase Inhibitors: qHTS Assay for Coffee Bean alpha-Galactosidase at pH 4.5 (AID 957). Note: series mostly up to about 77 µM. A digest of the protocol:
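Quantitative HTS of compounds (0.7 nM to 77 uM) against coffee bean alpha-galactosidase at pH 4.5, measuring 4-methylumbelliferone fluorescence released from 80 uM substrate.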
(In general: Counterscreens check selectivity or assay interference.)

A short description of assay [4]: MultiTox-Fluor Cytotoxicity Assay - LYMP1-003 - Live Cells (AID 962). Note: potency is the fitted concentration of half-maximal effect. A digest of the protocol: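 Human lymphoblastoid line LYMP1-003 in complete culture medium, treated 16 hr with titrated compounds. Viable cells quantified via cell-permeant GF-AFC substrate fluorescence; AC50 derived by Hill fitting.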
A short description of assay [5]: Cell Viability - LYMP1-003 - Assay at 24 hr (AID 963). Note: potency is the fitted concentration of half-maximal effect. A digest of the protocol:
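The lymphoblastoid line was treated with titrated compounds for 24 hours, and viable cell number estimated from luciferase-based ATP luminescence.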

Assay [6] in a line: Cell Viability - LYMP2-003 (AID 965).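 Note: potency is the fitted concentration of half-maximal effect; cells exposed to compounds for 24 h before reading; nearly all actives have a fitted effect of over 50% in size.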 A digest of the protocol:
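CellTiter-Glo luminescence quantified ATP loss after 24 h compound treatment of LYMP2-003 lymphoblastoid cells at 37 C. Titration series were fitted with the standard Hill equation to give AC50.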

Assay [7] is described as follows: MultiTox-Fluor Cytotoxicity Assay - LYMP1-002 - Dead Cells (AID 960). Note: nearly all actives have a fitted effect of over 60% in size. The method in brief:
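Concentration-dependent increases in membrane-leaked protease activity are quantified in LYMP1-002 cells after 16 hr treatment; values are normalized against DMSO and tetraoctylammonium bromide (15 uM) controls and AC50 derived by Hill modeling.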

Alpha-galactosidase (Coffea arabica), sequence (Q42656 whole entry, looked up): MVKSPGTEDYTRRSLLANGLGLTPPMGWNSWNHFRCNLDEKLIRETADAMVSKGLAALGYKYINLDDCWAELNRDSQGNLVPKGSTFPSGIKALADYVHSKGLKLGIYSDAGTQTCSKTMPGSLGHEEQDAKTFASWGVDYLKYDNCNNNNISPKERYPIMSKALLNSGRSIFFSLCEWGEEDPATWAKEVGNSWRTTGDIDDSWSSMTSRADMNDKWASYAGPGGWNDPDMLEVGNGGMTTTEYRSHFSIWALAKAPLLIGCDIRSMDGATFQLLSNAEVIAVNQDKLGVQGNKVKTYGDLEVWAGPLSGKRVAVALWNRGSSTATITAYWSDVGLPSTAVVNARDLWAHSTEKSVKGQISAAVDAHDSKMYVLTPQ

With `Oc1ccc(Cl)cc1Sc1cc(Cl)ccc1O`, the Potency in assay [1] was 31.6 µM (active).
For the molecule `CCCCCCCCCCCCCCCC[n+]1ccccc1`, in assay [2], the Potency was 20 µM (active).
On to `Cn1c(=O)c2c(ncn2C)n(C)c1=O`, for which, in assay [3], the outcome was inactive.
The same measure, in the same setting: with `C[N+](C)(C)CCCCCCCCCC[N+](C)(C)C` the entry was “inactive”; with `Cc1cc(C(C)(C)C)cc(C)c1CC1=NCCN1`, “inactive”; with `Cc1nc2sccn2c(=O)c1CCN1CCC(=C(c2ccc(F)cc2)c2ccc(F)cc2)CC1`, “inactive”.
Take `CN(C)CCOC(c1ccccc1)c1ccccc1`: the molecule was called inactive in assay [3].
As to `COCC(=O)O[C@]1(CCN(C)CCCc2nc3ccccc3[nH]2)CCc2cc(F)ccc2[C@@H]1C(C)C`, the molecule was classed as inactive in assay [3].
On the same count and under the same terms, with `C[C@]12C=CC(=O)C=C1CC[C@H]1[C@@H]3C[C@@H](O)[C@](O)(C(=O)CO)[C@@]3(C)C[C@H](O)[C@@]12F` the entry was “inactive”; with `NCCc1cnc[nH]1`, “inactive”; with `OC(CN1CCC(Cc2ccc(F)cc2)CC1)c1ccc(Cl)cc1` (stereo unspecified), “inactive”.
Still for that read-out and setting: with `Oc1ccc(O)cc1` the entry was “inactive”.
On the same count and under the same terms, then `NC(N)=NCCC[C@H](N)C(=O)O`, with “inactive”; and `O=c1[nH]c2ccccc2n1CCCN1CCN(C(c2ccccc2)c2ccccc2)CC1`, with “inactive”.
On to `COc1ccc(CN(CCN(C)C)c2ccccn2)cc1`, for which the molecule was called inactive in assay [3].
For `CN(C)c1ccc(C(=C2C=CC(=[N+](C)C)C=C2)c2ccc(N(C)C)cc2)cc1`, the Potency in assay [2] is 10 µM (active).
For `O=C1CC2(CCCC2)CC(=O)N1CCCCN1CCN(c2ncccn2)CC1`, the molecule was called inactive in assay [3].
The same measure, in the same setting: with `O=C1N(c2ccccc2)c2ccccc2C1(Cc1ccncc1)Cc1ccncc1` the entry was “inactive”.
Take `Oc1ccc(Cl)cc1Cc1cc(Cl)ccc1O`: the Potency in assay [1] was 25.1 µM (active).
Take `C[C@]12CCC(=O)C=C1CC[C@@H]1[C@@H]2[C@@H](O)C[C@@]2(C)[C@H]1CC[C@]2(O)C(=O)CO`: the outcome in assay [3] was inactive.
For the molecule `CCCCNc1c(C(=O)OCC)c(C)nc2c1cnn2CC`, the molecule was classed as inactive in assay [3].
Still for that read-out and setting: then `COc1cc(C(=O)OCCCN2CCCN(CCCOC(=O)c3cc(OC)c(OC)c(OC)c3)CC2)cc(OC)c1OC`, with “inactive”.
Same read-out and setting: then `OCCN1CCN(CCCN2c3ccccc3C=Cc3ccccc32)CC1`, with “inactive”.
For the molecule `CC[n+]1c(-c2ccccc2)c2cc(N)ccc2c2ccc(N)cc21`, the Potency was 39.8 µM (active) in assay [2]; 12.6 µM (active) in assay [4]; 15.8 µM (active) in assay [5]; 6.31 µM (active) in assay [1]; 31.6 µM (active) in assay [6].
`COC(=O)[C@@H](N)Cc1ccc(O)c(O)c1`: the result in assay [3] was inactive.
The same measure, in the same setting: then `C[C@]12CCC(=O)C=C1CC[C@@H]1[C@@H]2C(=O)C[C@@]2(C)[C@H]1CC[C@]2(O)C(=O)CO`, with “inactive”; and `Cn1cnc2c1c(=O)[nH]c(=O)n2C`, with “inactive”; and `CCC(=O)c1ccc2c(c1)N(CCCN(C)C)c1ccccc1S2`, with “inactive”.
The same measure, in the same setting: with `CCc1cccc(N(C)C(N)=Nc2cccc3ccccc23)c1` the entry was “inactive”; with `O=C(O)CP(=O)(O)O`, “inactive”; with `Cc1ccc(=O)n(-c2ccccc2)c1`, “inactive”.
On the same count and under the same terms, then `CCOC(=O)Nc1ccc(NCc2ccc(F)cc2)nc1N`, with “inactive”; and `CCOC(=O)C(C)(C)Oc1ccc(Cl)cc1`, with “inactive”.
Take `N[C@@H](Cc1c[nH]c2ccc(O)cc12)C(=O)O`: in assay [3], the molecule was called inactive.
Same read-out and setting: then `CSc1ccc(C(=O)c2[nH]c(=O)[nH]c2C)cc1`, with “inactive”; and `CN(C)CCCN1c2ccccc2Sc2ccccc21`, with “inactive”.
In the case of `CC1(C)[C@@H]2CC[C@@]1(C)C(=O)C2`, the Potency result in assay [7] was “inactive”.

The values above are taken from PubChem BioAssay (NCATS).
